Results as given in PubChem BioAssay (NCI).
About 83,000 compounds went through this panel and 20% of them were active in at least one assay; those are over-represented in the sample as a whole.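 How to read the values: 0–100, growth inhibition (40 = 60% inhibited); 0, no net growth; -100 to 0, cell death (-40 = 40% of starting cells died; -100 = all dead).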 Unmarked numbers belong to inactive results. Calls of active or inactive are those of the source. How the source made its calls: active means growth percent below 10; inactive means the rest.

Assays:
Experiment in all cases: NCI-60 one-dose screen, 48 h (100 = growth as untreated, 0 = no growth, -100 = all killed)
Conditions in all cases: 10 µM unless noted
NCI-H23 lung = test system: NCI-H23 lung
NCI-H226 lung = test system: NCI-H226 lung
NCI-H322M lung = test system: NCI-H322M lung
HOP-62 NSCLC = test system: HOP-62 NSCLC
NCI-H460 lung = test system: NCI-H460 lung
HOP-92 NSCLC = test system: HOP-92 NSCLC
A549/ATCC NSCLC = test system: A549/ATCC NSCLC
786-0 renal = test system: 786-0 renal
COLO 205 colon = test system: COLO 205 colon
DU-145 prostate = test system: DU-145 prostate
K-562 leukemia = test system: K-562 leukemia
MALME-3M melanoma = test system: MALME-3M melanoma
MDA-MB-231 breast = test system: MDA-MB-231 breast
RXF 393 renal = test system: RXF 393 renal
SF-268 CNS = test system: SF-268 CNS
SF-295 CNS = test system: SF-295 CNS
SF-539 CNS = test system: SF-539 CNS
UACC-257 melanoma = test system: UACC-257 melanoma
M14 melanoma = test system: M14 melanoma

Row | Compound | growth (NCI-H23 lung) | growth (NCI-H226 lung) | growth (NCI-H322M lung) | growth (HOP-62 NSCLC) | growth (NCI-H460 lung) | growth (HOP-92 NSCLC) | growth (A549/ATCC NSCLC) | growth (786-0 renal) | growth (COLO 205 colon) | growth (DU-145 prostate) | growth (K-562 leukemia) | growth (MALME-3M melanoma) | growth (MDA-MB-231 breast) | growth (RXF 393 renal) | growth (SF-268 CNS) | growth (SF-295 CNS) | growth (SF-539 CNS) | growth (UACC-257 melanoma) | growth (M14 melanoma)
1 | CNNc1ncnc2c1cnn2-c1ccc(S(N)(=O)=O)cc1 | 94.2% | 91.3% | 104% | 85.6% | 117% | 41.5% | 92.9% | 91.7% | 120% | 112% | 78.3% | 112% | 89.5% | 16% | 106% | 84% | 93.8% | 89% | 95%
2 | CC1CN(CC(O)c2ccc(Br)cc2)CCO1 (stereo not given) | 104% | 109% | 107% | 108% | 108% | 82.5% | 102% | 102% | 98.1% | 114% | 96.9% | 116% | 123% | 124% | 99.9% | 112% | 106% | 105% | 104%
3 | O=C(O)c1ccc2cccnc2c1O | 8.65% (active) | 6.97% (active) | 12.4% | 13.6% | 6.87% (active) | -29.3% (active) | 10.4% | 7.02% (active) | -70.9% (active) | 22.2% | 11.1% | -7.97% (active) | 11.4% | 27.7% | 21.6% | 6.02% (active) | 10.4% | -9.12% (active) | 8.98% (active)
4 | OC(c1cc(-c2cccc(Cl)c2)nc2ccccc12)C1CCCCN1 (stereo not given) | 3.63% (active) | 31.2% | -12.3% (active) | -67.3% (active) | -47% (active) | -17.6% (active) | -90.4% (active) | -82.6% (active) | -85.7% (active) | -33.8% (active) | -47.2% (active) | -69.6% (active) | -6.36% (active) | -46.4% (active) | 21.4% | -47.5% (active) | -52.9% (active) | -91.9% (active) | -81.5% (active)
5 | COc1ccc(-c2cc(-c3cccnc3)nc(S(=O)(=O)CC(=O)Nc3ccc(C)cc3)c2C#N)cc1OC | 85% | 94.2% | 91.7% | 96.8% | 101% | 76% | 93.4% | 87.9% | 96.5% | 95% | 102% | 94.7% | 77.6% | 90.4% | 83.5% | 97.9% | 95.1% | 104% | 111%
6 | CCOc1cc(/C=C/C(=O)C(C(=O)/C=C/c2ccc(OC(=O)CNc3nc4ccccc4[nH]3)c(OCC)c2)C(=O)CNc2nc3ccccc3[nH]2)ccc1OC(=O)CNc1nc2ccccc2[nH]1 | 6.88% (active) | -10.9% (active) | 23.2% | 10.1% | -27.3% (active) | -13% (active) | 7.62% (active) | -47.7% (active) | -41.8% (active) | -24.8% (active) | -26.2% (active) | -35.1% (active) | -16.3% (active) | -71.4% (active) | 8.48% (active) | -20.4% (active) | -33.4% (active) | 21.1% | -6.17% (active)
7 | O=C(Nc1ccccc1OC(=O)c1ccccc1)c1ccccc1 | 70.6% | 104% | 72.3% | 85.2% | 98.1% | 89.5% | 81.3% | 96% | 108% | 112% | 25.2% | 93.9% | 56.1% | 121% | 47.3% | 109% | 95.7% | 63.8% | 102%
8 | CCCc1n(Cc2ccc3ccccc3c2)cc[n+]1Cc1ccc2ccccc2c1 | -28.2% (active) | 0.228% (active) | 23.2% | 5.82% (active) | 3.26% (active) | -38.3% (active) | 31.6% | 9.55% (active) | -66.9% (active) | 20.3% | 2.49% (active) | -49.6% (active) | -80.1% (active) | -30.4% (active) | 7.55% (active) | -1.49% (active) | 1.21% (active) | -33.6% (active) | -28.4% (active)
9 | O=C(C(=O)c1cc(Br)ccc1O)c1cc(Br)ccc1O | 19.8% | 90.9% | 67.6% | 50.3% | 39% | 25.4% | 50.7% | 61.2% | 100% | 67.7% | 42.8% | 31.2% | 64.8% | 65.7% | 38.1% | 67.9% | 53.2% | 43.1% | 66.9%
10 | O=C(CSc1nnc(-c2cc(-c3ccccc3)nc3ccccc23)o1)c1ccc(Br)cc1 | 106% | 104% | 103% | 101% | 106% | 114% | 105% | 104% | 119% | 106% | 91% | 97.3% | 95.4% | 108% | 93.8% | 107% | 99.6% | 111% | 101%
11 | Cc1cc(=O)[nH]c(/C(=N/Nc2ccccc2)C(=O)c2ccc(Cl)cc2)n1 | 105% | 109% | 107% | 104% | 109% | 88.7% | 92.5% | 82.2% | 106% | 105% | 52.7% | 114% | 102% | 28.5% | 117% | 75.7% | 92.3% | 103% | 97.1%
12 | O=C1NC(=O)/C(=C/c2ccc(Cl)cc2Cl)N1 | 91.2% | 99.4% | 104% | 99.1% | 109% | 81.2% | 101% | 109% | 100% | 117% | 104% | 100% | 110% | 120% | 103% | 114% | 103% | 108% | 121%
13 | N/C(=N\C(N)=N\c1nc2ccccc2s1)c1ccnc(Cl)c1 | 43.4% | 48.8% | 70.1% | 44.4% | 17.3% | 73.9% | 47.4% | 41.1% | 18.1% | 26.9% | 8.95% (active) | 64.9% | 49.7% | -6.26% (active) | 61.5% | 17.6% | 7.12% (active) | 74.4% | 27.9%
14 | OCCCc1n(Cc2ccc3ccccc3c2)c2ccccc2[n+]1Cc1ccc2ccccc2c1 | 19% | 48.5% | 49.9% | 37.5% | 18.4% | -24.3% (active) | 68.4% | 36% | -58.9% (active) | 48.1% | 9.14% (active) | -11.2% (active) | -17.7% (active) | 14.6% | 22.5% | 32.8% | 18.1% | -14.1% (active) | 3% (active)
15 | O=C(Nc1nc2c(C(F)(F)F)cccc2s1)c1cc(Cl)ccc1O | 3.47% (active) | -3.02% (active) | 4.87% (active) | -7.84% (active) | 2.33% (active) | -27.8% (active) | 3.66% (active) | 1.42% (active) | -69.9% (active) | 23% | 5.1% (active) | -24.8% (active) | -13.2% (active) | -5.36% (active) | 21.2% | -21.2% (active) | 15% | -23.7% (active) | 8.01% (active)
